A short description of test [1]: Cell Viability - LYMP2-001 (AID 921). Further: series mostly up to about 92 µM; nearly all actives have a fitted effect of over 70% in size. In outline: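 CellTiter-Glo luminescence (intracellular ATP) after 24 hr compound exposure at 37 C, 2500 lymphoblastoid cells/well in complete medium. AC50 fitted with standard Hill equation; tetraoctylammonium bromide positive control.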
Test [2] is described as follows: MultiTox-Fluor Cytotoxicity Assay - LYMP1-001 - Dead Cells (AID 946). Further: potency means the concentration at half of the fitted maximal effect. An outline of the steps:
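LYMP1-001 lymphoblastoid cells (2500/well) treated 16 h at 37 C. Dead-cell protease cleavage of bis-AAF-R110 read at Ex/Em 485/520. Normalized to DMSO and 15 uM tetraoctylammonium bromide; AC50 from Hill fits.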

Test [3] in a line: MultiTox-Fluor Cytotoxicity Assay - LYMP1-001 - Live Cells (AID 947).
The nature of test [4]: Cell Viability - LYMP1-002 - Assay at 16 hr (AID 948). An outline of the steps:
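LYMP1-002 human lymphoblastoid cells, 2500/well; 5 hr 37 C; cpd 16 hr 37 C; CellTiter-Glo 30 min RT; luminescence (ATP). Concentration-response, Hill-fit AC50. Pos ctrl tetraoctylammonium bromide.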

Test [5] is described as follows: MultiTox-Fluor Cytotoxicity Assay - LYMP1-002 - Live Cells (AID 955). In outline:
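Cells were seeded at 2500 per well and incubated 5 hr. Compounds were then added for 16 hr at 37 C, followed by MultiTox-Fluor reagent for 60 min at room temperature and fluorescence reading of viable-cell protease signal.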

A short description of test [6]: MultiTox-Fluor Cytotoxicity Assay - LYMP1-002 - Dead Cells (AID 960). Further: nearly all actives have a fitted effect of over 60% in size. Further: potency means the concentration at half of the fitted maximal effect. An outline of the steps:
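Cells were plated, rested 5 hr, then treated with compound dilution series for 16 hr at 37 C. After adding substrate reagent and 60 min at room temperature, dead-cell protease fluorescence gave concentration-response curves fitted by the Hill equation.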

Test [7] in a line: MultiTox-Fluor Cytotoxicity Assay - LYMP1-003 - Dead Cells (AID 961). Further: nearly all actives have a fitted effect of over 70% in size. Further: potency means the concentration at half of the fitted maximal effect. In outline: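 LYMP1-003 human lymphoblastoid cells (2500/well) exposed to compound 16 h at 37 C in complete medium; dead-cell protease read with bis-AAF-R110 fluorescence (Ex/Em 485/520) after 60 min at room temperature. Normalized to DMSO and 15 uM tetraoctylammonium bromide; AC50 from Hill fit.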
The nature of test [8]: MultiTox-Fluor Cytotoxicity Assay - LYMP1-003 - Live Cells (AID 962).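 Further: cytotoxic hits lower the live-cell protease signal.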 In outline: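 Acute cytotoxicity is scored as a drop in live-cell protease activity in human lymphoblastoid LYMP1-003 cells after 16 hr compound exposure at 37 C. AC50 values come from Hill-equation modelling of concentration-response data.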
Test [9] in a line: Cell Viability - LYMP1-003 - Assay at 24 hr (AID 963). In outline: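 Cytotoxicity is scored as a concentration-dependent fall in ATP-linked luciferase signal in human lymphoblastoid LYMP1-003 cells treated 24 hr at 37 C in complete culture medium.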
Test [10] is described as follows: Cell Viability - LYMP1-003 - Assay at 40 hr (AID 964). Further: nearly all actives have a fitted effect of over 60% in size. Further: potency means the concentration at half of the fitted maximal effect. An outline of the steps:
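Luminescent ATP signal (CellTiter-Glo) served as the viability read-out after 40 hr compound treatment of human lymphoblastoid LYMP1-003 cells at 37 C. Decreases in ATP were fitted with the Hill equation to give AC50.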

Test [11] is described as follows: Cell Viability - LYMP2-003 (AID 965).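 Further: cells exposed to compounds for 24 h before reading; nearly all actives have a fitted effect of over 50% in size.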 Further: potency means the concentration at half of the fitted maximal effect. An outline of the steps:
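CellTiter-Glo luminescence (cellular ATP) after 24 h compound exposure at 37 C in complete medium; 2500 cells/well, 5 h settling beforehand. Concentration-response fitted to standard Hill equation for AC50. Tetraoctylammonium bromide served as positive control.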

Test [12] is described as follows: Cell Viability - LYMP2-004 (AID 966). Further: nearly all actives have a fitted effect of over 65% in size. Further: potency means the concentration at half of the fitted maximal effect. In outline:
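qHTS cytotoxicity: human lymphoblastoid line, 24 hr compound treatment, 37 C, complete medium. Viability read as cellular ATP via luciferase luminescence; tetraoctylammonium bromide served as positive control.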

The nature of test [13]: Cell Viability - LYMP2-005 (AID 967). Further: potency means the concentration at half of the fitted maximal effect. An outline of the steps: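 Steps: seed 2500 LYMP2-005 cells/well, incubate 5 h at 37 C, add compound, incubate 24 h at 37 C, add CellTiter-Glo, wait 30 min at RT, read luminescence. Concentration-response data fitted to Hill equation for AC50.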
Test [14] can be described thus: Cell Viability - LYMP2-009 (AID 968). Further: series mostly up to about 92 µM; nearly all actives have a fitted effect of over 55% in size.
Test [15] can be described thus: qHTS Assay for Identification of Small Molecule Agonists for Thrombopoietin (TPO) Signaling Pathway (AID 917). In outline: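 Ba/F3 (mouse) + hTPO receptor + GpIIb-promoter luciferase; IL-3 withdrawn overnight; compound + 26 pM TPO (EC50), 24 hrs, 37 C, 5% CO2; Steadylite luminescence, 10 min RT.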
Test [16] addresses Pyruvate kinase (Leishmania mexicana) (UniProt Q27686). Nature of the test: qHTS Validation Assay for Inhibitors of Leishmania Mexicana Pyruvate Kinase (AID 945). An outline of the steps: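 Substrate mix (0.5 mM PEP, 0.1 mM ADP, 7 mM MgCl2, 50 mM KCl, pH 7.2 imidazole) received compound by pin tool, then 0.2 nM LmPYK E451W. After 1 h at room temperature, PKLight was added and luminescence measured.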

Test [17] concerns the target Pyruvate kinase PKM (Homo sapiens) (UniProt P14618). As to the kind of experiment: qHTS Assay for Activators of Human Muscle Pyruvate Kinase (AID 954; active means well fitted curve in the direction sought with a large enough effect, not every such curve was filed as active). An outline of the steps:
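Compound pinned into substrate mix (0.5 mM PEP, 0.1 mM ADP), then 0.1 nM PKM2 added; 1 h, RT. Stop/detection luciferase reagent added, luminescence read. Normalized to no-inhibition and no-enzyme or reference-inhibitor controls.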
A general note: In qHTS, concentration-response curves come from the screen itself.

Test [18] in a line: Confirmation and Secondary Assay for Modulators of Hemoglobin Beta Chain Splicing at IVS2 705 locus (AID 930).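 Further: HeLa cells stably expressing the EGFP-705 splicing reporter; GFP fluorescence per well restored by corrected splicing of the IVS2-705 intron in EGFP; series mostly up to about 46 µM.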 An outline of the steps:
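HeLa EGFP-705 reporter; 500 cells/well, o/n 37C 5% CO2; cpd 2 d; 488 ex/500-520 em laser scan; total peak GFP intensity/well. Ref: 500 nM […] antisense PNA.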

Records with an inconclusive call do not appear. The source made the active and inactive calls. Unless noted, the call rests on the fitted dose curve; in most records, active means well fitted curve in the direction sought with a large enough effect; inconclusive means small, poorly fitted or top-dose-only effect, or another doubt; inactive means no such curve, though single readings can be large; an effect the other way counts as inactive or inconclusive.

Chain of Pyruvate kinase PKM (Homo sapiens) (P14618 whole entry, looked up): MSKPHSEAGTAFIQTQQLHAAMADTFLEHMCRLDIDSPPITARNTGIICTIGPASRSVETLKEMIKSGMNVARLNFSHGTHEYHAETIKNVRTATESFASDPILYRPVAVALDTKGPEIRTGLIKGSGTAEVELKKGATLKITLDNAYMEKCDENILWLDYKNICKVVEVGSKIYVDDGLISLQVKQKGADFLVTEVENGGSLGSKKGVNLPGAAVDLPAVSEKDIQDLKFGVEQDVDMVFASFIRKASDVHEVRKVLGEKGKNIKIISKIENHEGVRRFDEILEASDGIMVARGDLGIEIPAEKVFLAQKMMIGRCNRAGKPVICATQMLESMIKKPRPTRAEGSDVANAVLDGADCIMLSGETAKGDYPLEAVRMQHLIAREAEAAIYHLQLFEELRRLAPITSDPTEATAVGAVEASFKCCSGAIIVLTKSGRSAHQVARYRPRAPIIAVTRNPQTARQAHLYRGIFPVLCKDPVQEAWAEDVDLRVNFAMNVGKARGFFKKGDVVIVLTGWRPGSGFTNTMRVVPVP
Chain of Pyruvate kinase (Leishmania mexicana) (Q27686 2-499 E452W): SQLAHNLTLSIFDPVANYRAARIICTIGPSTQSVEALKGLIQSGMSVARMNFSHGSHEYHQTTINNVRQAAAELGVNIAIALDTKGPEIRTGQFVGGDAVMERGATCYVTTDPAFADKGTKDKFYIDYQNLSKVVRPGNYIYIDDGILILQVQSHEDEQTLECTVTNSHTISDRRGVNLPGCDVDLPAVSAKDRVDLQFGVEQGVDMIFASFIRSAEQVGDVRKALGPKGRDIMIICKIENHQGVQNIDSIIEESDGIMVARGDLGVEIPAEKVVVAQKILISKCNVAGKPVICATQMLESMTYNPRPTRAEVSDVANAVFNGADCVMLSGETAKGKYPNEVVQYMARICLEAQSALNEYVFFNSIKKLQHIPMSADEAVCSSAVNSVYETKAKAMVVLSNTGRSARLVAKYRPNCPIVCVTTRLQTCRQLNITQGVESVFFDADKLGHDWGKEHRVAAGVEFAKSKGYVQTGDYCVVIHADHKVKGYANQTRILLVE

For `CC(O)CO` (stereo not drawn), the Potency entry in test [1], in test [2], in test [6], in test [7], in test [10] and in test [11] was “inactive” each time. Besides, the Potency result in test [12], in [13] and in test [14] was “inactive” each time. Moreover, the outcome in test [3], in test [4], in [5], in test [8] and in [9] was inactive.
`COc1ccc(CCNC[C@H](O)c2ccc(O)cc2)cc1OC`: the outcome in test [15], in test [16] and in test [17] was inactive.
Consider `Oc1cc(O)c2c(c1)OC(c1ccc(O)c(O)c1)C(O)C2` (stereo not drawn), for which, in [18], the result was inactive.
Take `C=CCSSSCC=C`: the outcome in test [18] was inactive.
For `CCCCC/C=C\C/C=C\CCCCCCCC(=O)O`, the Potency entry in [1], in test [2], in test [6], in [7], in test [10] and in [11] was “inactive” each time. Moreover, the Potency entry in [12] and in test [14] was “inactive” throughout. In addition, the compound was classed as inactive in test [4], in test [5], in [8] and in test [9].
Turning to `CN1Cc2c(N)cccc2C(c2ccccc2)C1` (stereo not drawn), in test [18], the compound was called inactive.
For `CCOC(C)=O`, the Potency entry in test [1], in test [2], in test [6], in [7], in test [10] and in test [11] was “inactive” in each case. In addition, the Potency result in test [12], in test [13] and in test [14] was “inactive” throughout. The call in test [3], in test [4], in test [5], in test [8] and in [9] was inactive.
Take `CC(C)(C)NC(=O)[C@@H]1C[C@@H]2CCCC[C@@H]2CN1C[C@@H](O)[C@H](Cc1ccccc1)NC(=O)[C@H](CC(N)=O)NC(=O)c1ccc2ccccc2n1`: the Potency in test [2] is 50.1 µM (active); in test [6] it was 31.6 µM (active); in test [7], 50.1 µM (active); in test [10], 50.1 µM (active).
For the compound `CCCCCCCC/C=C\CCCCCCCC(=O)O`, the Potency result in [1], in test [2], in test [6], in [7], in test [10] and in [11] was “inactive” in each case. For the same compound, the Potency result in test [12], in test [13] and in test [14] was “inactive” throughout. In addition, the compound was called inactive in test [4], in [5], in [8] and in test [9].
As to `CC1=C(/C=C/C(C)=C/C=C/C(C)=C/CO)C(C)(C)CCC1`, the compound was classed as inactive in test [18], in test [4], in test [5], in test [8] and in test [9]. Moreover, the Potency in [11] is 50.1 µM (active); in test [12], 39.8 µM (active); in [13], 50.1 µM (active).
In the case of `Cc1ccccc1`, the Potency result in test [1], in test [2], in [6], in [7], in test [10] and in test [11] was “inactive” each time. Also, the Potency entry in test [13] and in test [14] was “inactive” each time. Besides, the compound was classed as inactive in test [3], in [4], in test [5], in test [8] and in test [9].
Turning to `CCCCCCCC(=O)O`, the Potency entry in test [1], in test [2], in test [6], in test [7], in [10] and in test [11] was “inactive” each time. Further, the Potency result in [12], in [13] and in [14] was “inactive” each time. In addition, the call in test [3], in [4], in test [5], in test [8] and in test [9] was inactive.
Turning to `CC1=C(/C=C/C(C)=C/C=C/C(C)=C/C=C/C=C(C)/C=C/C=C(C)/C=C/C2=C(C)CCCC2(C)C)C(C)(C)CCC1`, in test [18], the compound was classed as inactive.
For `CC1=C2[C@@H]([C@H](C)CC[C@H]2/C=C(\C)C(=O)O)[C@H](O)C1`, the Potency result in [1], in test [2], in test [6], in [7], in test [10] and in test [11] was “inactive” throughout. Further, the Potency entry in [12], in test [13] and in test [14] was “inactive” in each case. For the same compound, the result in test [3], in test [4], in [5], in [8] and in [9] was inactive.

Source of the values: PubChem BioAssay (NCATS).
